# Several values for one entry are separate records, joined by “and”; a condition that tells them apart may be missing. Equal entries are not always repeated. Some compounds were tested as several samples or in several runs, with calls that do not always agree. Activity calls are given as the source filed them. How the source made its calls: active means hit-call score of the fitted dose curve at least 0.9, where 1 is the maximum; inactive means score below 0.9.
# Read-out: Pro-epidermal growth factor (Homo sapiens) (UniProt P01133)
# Assay: LTEA_HepaRG_EGF: Life Technologies and Expression Analysis (LTEA) Assay for Epidermal growth factor (EGF) using HepaRG (AID 2283489)
# Conditions: mRNA level, 48 h; actives raise or lower the signal
# Outline: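 Concentration-response mRNA assay: HepaRG cells dosed 48 h (max 100 uM, 0.5% DMSO), EGF measured by qRT-PCR and normalized to ACTB/GAPDH/POLR2A.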
SMILES,outcome,AC50
O=C(O)C(F)(F)C(F)(F)C(F)(F)C(F)(F)C(F)(F)C(F)(F)C(F)(F)F,inactive,
CC(C)N(C(=O)COc1nnc(C(F)(F)F)s1)c1ccc(F)cc1,inactive,
OCCOc1ccccc1,inactive,
O=C(Nc1ccccc1)Nc1cnns1,inactive,
CNC(=O)CSP(=S)(OC)OC,inactive,
ClC1C(Cl)C(Cl)C(Cl)C(Cl)C1Cl (centres undefined),inactive,1.92 µM (active)
CCCN(CCC)c1c([N+](=O)[O-])cc(C(F)(F)F)cc1[N+](=O)[O-],inactive,
O=S(=O)(O)C(F)(F)C(F)(F)C(F)(F)C(F)(F)C(F)(F)C(F)(F)C(F)(F)C(F)(F)F,inactive,
CN1CSC(=S)N(C)C1,inactive,
CC1(c2ccc(Oc3ccccc3)cc2)OC(=O)N(Nc2ccccc2)C1=O (centres undefined),inactive,
O=C1c2ccccc2C(=O)N1SC(Cl)(Cl)Cl,inactive,
CCOC1Oc2ccc(OS(C)(=O)=O)cc2C1(C)C (centres undefined),inactive,
CC(C)(C)C(O)C(Oc1ccc(Cl)cc1)n1cncn1 (centres undefined),inactive,
COc1nn(CSP(=S)(OC)OC)c(=O)s1,inactive,
O=C(NC(=O)c1c(F)cccc1F)Nc1ccc(OC(F)(F)C(F)OC(F)(F)F)c(Cl)c1 (centres undefined),inactive,
O=C(O)CCCOc1ccc(Cl)cc1Cl,inactive,
O=[N+]([O-])/N=C1\NCCN1Cc1ccc(Cl)nc1,,30.2 µM (active)
Clc1ccccc1-c1nnc(-c2ccccc2Cl)nn1,inactive,
Oc1cc(Cl)ccc1Oc1ccc(Cl)cc1Cl,inactive,
CCC(C)Nc1c([N+](=O)[O-])cc(C(C)(C)C)cc1[N+](=O)[O-] (centres undefined),,10.7 µM (active)
Oc1ccc(Cl)cc1Cc1ccccc1,inactive,
CNC(=O)/C=C(\C)OP(=O)(OC)OC,inactive,

# Read-out: Early growth response protein 1 (EGR1) transcription factor, EGR1 (gene 1958)
# Assay: LTEA_HepaRG_EGR1: Life Technologies and Expression Analysis (LTEA) Assay for Early growth response protein 1 (EGR1) transcription factor using HepaRG (AID 2283490)
# Conditions: mRNA level, 48 h; actives raise or lower the signal
# Outline: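 EGR1 transcript levels quantified by qRT-PCR (Fluidigm arrays) against three housekeeping genes after 48 h chemical exposure of HepaRG cells. Eight-point half-log series topping at 100 uM, 0.5% DMSO vehicle, analyzed for gain or loss.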
SMILES,AC50,outcome
O=C(O)C(F)(F)C(F)(F)C(F)(F)C(F)(F)C(F)(F)C(F)(F)C(F)(F)F,12.1 µM (active),inactive
CC(C)N(C(=O)COc1nnc(C(F)(F)F)s1)c1ccc(F)cc1,,inactive
OCCOc1ccccc1,,inactive
CNC(=O)CSP(=S)(OC)OC,,inactive
ClC1C(Cl)C(Cl)C(Cl)C(Cl)C1Cl (centres undefined),,inactive
CCCN(CCC)c1c([N+](=O)[O-])cc(C(F)(F)F)cc1[N+](=O)[O-],,inactive
O=S(=O)(O)C(F)(F)C(F)(F)C(F)(F)C(F)(F)C(F)(F)C(F)(F)C(F)(F)C(F)(F)F,50 µM (active) and 7.35 µM (active),inactive
CN1CSC(=S)N(C)C1,,inactive
CC1(c2ccc(Oc3ccccc3)cc2)OC(=O)N(Nc2ccccc2)C1=O (centres undefined),82.1 µM (active),
O=C1c2ccccc2C(=O)N1SC(Cl)(Cl)Cl,,inactive
CCOC1Oc2ccc(OS(C)(=O)=O)cc2C1(C)C (centres undefined),,inactive
CC(C)(C)C(O)C(Oc1ccc(Cl)cc1)n1cncn1 (centres undefined),,inactive
COc1nn(CSP(=S)(OC)OC)c(=O)s1,,inactive
O=C(NC(=O)c1c(F)cccc1F)Nc1ccc(OC(F)(F)C(F)OC(F)(F)F)c(Cl)c1 (centres undefined),,inactive
O=C(O)CCCOc1ccc(Cl)cc1Cl,,inactive
O=[N+]([O-])/N=C1\NCCN1Cc1ccc(Cl)nc1,,inactive
Clc1ccccc1-c1nnc(-c2ccccc2Cl)nn1,,inactive
Oc1cc(Cl)ccc1Oc1ccc(Cl)cc1Cl,,inactive
CCC(C)Nc1c([N+](=O)[O-])cc(C(C)(C)C)cc1[N+](=O)[O-] (centres undefined),,inactive
Oc1ccc(Cl)cc1Cc1ccccc1,50.5 µM (active),inactive
CNC(=O)/C=C(\C)OP(=O)(OC)OC,,inactive

# Read-out: Ezrin (EZR), EZR (gene 7430)
# Assay: LTEA_HepaRG_EZR: Life Technologies and Expression Analysis (LTEA) Assay for Ezrin (EZR) using HepaRG (AID 2283491)
# Conditions: mRNA level, 48 h; actives raise or lower the signal
# Outline: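 Differentiated human HepaRG cells, 48 h after plating, were exposed in serum-free induction medium for 48 hours to eight half-log concentrations up to 100 uM in 0.5% DMSO. EZR mRNA was measured by TaqMan qRT-PCR, normalized to ACTB, GAPDH and POLR2A, and fitted bidirectionally against DMSO.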
SMILES,outcome,AC50
O=C(O)C(F)(F)C(F)(F)C(F)(F)C(F)(F)C(F)(F)C(F)(F)C(F)(F)F,inactive,
CC(C)N(C(=O)COc1nnc(C(F)(F)F)s1)c1ccc(F)cc1,inactive,
OCCOc1ccccc1,inactive,
CNC(=O)CSP(=S)(OC)OC,inactive,
ClC1C(Cl)C(Cl)C(Cl)C(Cl)C1Cl (centres undefined),inactive,
CCCN(CCC)c1c([N+](=O)[O-])cc(C(F)(F)F)cc1[N+](=O)[O-],inactive,
O=S(=O)(O)C(F)(F)C(F)(F)C(F)(F)C(F)(F)C(F)(F)C(F)(F)C(F)(F)C(F)(F)F,inactive,50 µM (active) and 14.2 µM (active)
CN1CSC(=S)N(C)C1,inactive,
CC1(c2ccc(Oc3ccccc3)cc2)OC(=O)N(Nc2ccccc2)C1=O (centres undefined),,4.5 µM (active)
O=C1c2ccccc2C(=O)N1SC(Cl)(Cl)Cl,inactive,
CCOC1Oc2ccc(OS(C)(=O)=O)cc2C1(C)C (centres undefined),,78.8 µM (active)
CC(C)(C)C(O)C(Oc1ccc(Cl)cc1)n1cncn1 (centres undefined),inactive,
COc1nn(CSP(=S)(OC)OC)c(=O)s1,inactive,
O=C(NC(=O)c1c(F)cccc1F)Nc1ccc(OC(F)(F)C(F)OC(F)(F)F)c(Cl)c1 (centres undefined),inactive,
O=C(O)CCCOc1ccc(Cl)cc1Cl,inactive,
O=[N+]([O-])/N=C1\NCCN1Cc1ccc(Cl)nc1,inactive,
Clc1ccccc1-c1nnc(-c2ccccc2Cl)nn1,inactive,
Oc1cc(Cl)ccc1Oc1ccc(Cl)cc1Cl,inactive,
CCC(C)Nc1c([N+](=O)[O-])cc(C(C)(C)C)cc1[N+](=O)[O-] (centres undefined),inactive,
Oc1ccc(Cl)cc1Cc1ccccc1,inactive,
CNC(=O)/C=C(\C)OP(=O)(OC)OC,inactive,

# Source: PubChem BioAssay (EPA / NIEHS)
